Only some compounds are listed: those with a hit (about 6.9% of all), similar ones and a draw of the others.
PLK1 PBD inh: inhibitors of human PLK1 polo-box domain binding; Plk1 PBD binding of FITC phosphopeptide, fluorescence polarization; actives 2.8% (n = 360,000); AID 720504; Potency, µM, without a hit: max response, negative = inhibition, usual class: inhibitors; P53350; note: series mostly up to about 57 µM; % is set by controls: 0 for no effect and ±100 for the full control effect; nearly all actives have a fitted effect of over 65% in size
JMJD2A Tudor: JMJD2A Tudor domain (human) inhibition. O75164. AlphaScreen JMJD2A-Tudor / H3K4me3 peptide binding. actives 4.4% (n = 390,000). Potency, µM (series often up to 114 µM), for the others: at the top dose activity change, negative = inhibition, usual class: inhibitors; note: % is set by controls: 0 for no effect and ±100 for the full control effect; nearly all actives have a fitted effect of over 50% in size
HP1b chromo inh: blocks HP1-beta chromodomain binding to methylated histone tails. AlphaScreen HP1-beta / biotin-H3K9me3 peptide binding. actives 0.56% (n = 390,000). AID 540317. Potency, µM (doses to about 114 µM), for the others: at the top dose activity change, negative = inhibition, hits mostly inhibitors. P83916; note: nearly all actives have a fitted effect of over 70% in size
Target sequence (P83916 whole entry, looked up): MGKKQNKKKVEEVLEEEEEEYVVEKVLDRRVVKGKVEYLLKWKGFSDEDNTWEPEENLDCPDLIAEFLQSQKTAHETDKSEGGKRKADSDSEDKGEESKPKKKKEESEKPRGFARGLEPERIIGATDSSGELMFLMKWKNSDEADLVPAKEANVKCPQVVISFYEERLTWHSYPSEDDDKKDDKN
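Compound inhibition of the preformed complex between 50 nM HP1-beta and 50 nM biotinylated H3K9me3 peptide was read by AlphaScreen. Buffer was PBS pH 7.4 with 0.01% Tween-20. Incubations ran 30 min at room temperature, with 10 ug/mL donor/acceptor beads.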
VDR inh: inhibitors of human vitamin D receptor; P11473; VDR-SRC2-3 peptide fluorescence polarization, 2 h; Potency, µM, for the others: max response, negative = inhibition, usual class: inhibitors; actives 0.93% (n = 400,000); note: % is set by controls: 0 for no effect and ±100 for the full control effect
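FP read-out; VDR + SRC2-3 coactivator peptide; 23 nl compound by pintool; 2 h RT incubation; reagents held at 4 deg C, protected from light.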
L3MBTL1 block: blocks human L3MBTL1; Q9Y468; AlphaScreen L3MBTL1–H3K9me1 peptide binding; Potency, µM (top dose mostly 57.1 µM), inactives show at the top dose activity, negative = inhibition, usual class: inhibitors; actives 0.66% (n = 230,000); note: % is set by controls: 0 for no effect and ±100 for the full control effect; nearly all actives have a fitted effect of over 60% in size
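Displacement of a biotinylated histone H3(1-15) peptide monomethylated at Lys9 (75 nM) from L3MBTL1 (50 nM) was measured by AlphaScreen after a 30 min room-temperature compound incubation; cefsulodin titration served as intraplate control.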
BAZ2B inh: inhibitors of human BAZ2B bromodomain | Q9UIF8 | Potency, µM (highest dose often 114 µM), for inactives: at the highest dose activity change, negative = inhibition, actives largely listed as inhibitors | actives 4.4% (n = 360,000) | AlphaScreen BAZ2B-H3K14Ac peptide displacement; note: % is set by controls: 0 for no effect and ±100 for the full control effect; nearly all actives have a fitted effect of over 60% in size
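Compounds, titrated to a top concentration of 110 uM, were incubated 30 min at room temperature with preformed BAZ2B/acetyl-K14 H3 peptide complex (50 nM each). Proximity signal was measured by AlphaScreen after 20 min with beads.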
VDR inh confirm: inhibits human vitamin D receptor, primary hit validation. shares compounds with VDR inh. VDR-coactivator inhibition assay, qHTS confirmation. Potency, µM, actives largely listed as inhibitors. actives 89% (n = 840). AID 602199
VDR FP fluor: VDR (human) coactivator binding inhibition, fluorescein polarization; shares compounds with VDR inh; VDR-coactivator binding, fluorescein fluorescence polarization; Potency, µM (doses to about 57.1 µM), for the others: at the highest dose activity change, negative = inhibition, hits mostly inhibitors; actives 48% (n = 840); AID 602200
VDR bla reporter: confirmation of human vitamin D receptor inhibitors in reporter cells | actives 23% (n = 840) | Potency, µM (highest dose often 46.1 µM), for inactives: top-dose activity change, negative = inhibition, hits mostly inhibitors | shares compounds with VDR inh | VDR beta-lactamase reporter cells, FRET ratio; cells co-treated with VDR agonist LG190178; note: % is set by controls: 0 for no effect and ±100 for the full control effect
VDR viability: cytotoxic in counter-screen for VDR inhibitors | Potency, µM (series often up to 48.3 µM), for the others: at the top dose activity change, negative = cytotoxicity, actives largely listed as cytotoxic | AID 602204 | shares compounds with VDR inh | actives 18% (n = 840) | cytotoxicity counter-screen, cell viability, qHTS;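 note: plate controls were DMSO for no effect and high-concentration cycloheximide for full effect; nearly all actives have a fitted effect of over 75% in size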
TbPYK confirm: Trypanosoma brucei pyruvate kinase inhibition, cherry-pick confirmation | shares compounds with PLK1 PBD inh | recombinant TbPYK, Kinase-Glo ATP luminescence | Potency, µM (titrated, usually from 76.9 µM), without a hit: at the highest dose activity change, negative = inhibition, usual class: inhibitors | actives 67% (n = 890) | AID 720569; note: % is set by controls: 0 for no effect and ±100 for the full control effect; nearly all actives have a fitted effect of over 70% in size
TbPYK orthogonal: TbPYK inhibition, orthogonal confirmation; shares compounds with PLK1 PBD inh; recombinant TbPYK, ADP-Glo luminescence, 60 min; Potency, µM (titrated, usually from 76.9 µM), for the others: at the top dose activity change, negative = inhibition, usual class: inhibitors; actives 62% (n = 890); AID 720584; note: % is set by controls: 0 for no effect and ±100 for the full control effect; nearly all actives have a fitted effect of over 75% in size
* = called active by the depositor; ? = inconclusive; / = no result shown. Calls come from the whole dose curve; as a rule, active = well fitted curve in the direction sought with a large enough effect; inconclusive = small, poorly fitted or top-dose-only effect, or another doubt; inactive = no such curve, though single readings can be large; an effect the other way counts as inactive or inconclusive. Potency is the fitted concentration of half-maximal effect.

SMILES | PLK1 PBD inh | JMJD2A Tudor | HP1b chromo inh | VDR inh | L3MBTL1 block | BAZ2B inh | VDR inh confirm | VDR FP fluor | VDR bla reporter | VDR viability | TbPYK confirm | TbPYK orthogonal
O=C1NC(=O)C(=Cc2cc(Cl)ccc2OCc2ccc(C(=O)O)cc2)C(=O)N1 | 7.5µM* | -12% | 11% | 50µM* | / | 3% | ? | ? | 26% | 19% | 25µM* | 32µM*
Cc1nn(Cc2ccccc2)c(C)c1C=C1C(=O)NC(=S)NC1=O | 15µM* | 89µM* | -26% | 25µM* | 6% | -7% | 9.5* | ? | ? | -4% | 6.3µM* | ?
CC1=C2C[C@H]3[C@@H](CC=C4C[C@@H](O)CC[C@@]43C)[C@@H]2CC[C@]12O[C@@H]1C[C@H](C)CN[C@H]1C2C (some centres not stated) | / | / | / | 1% | / | / | / | / | / | / | / | /
O=c1[nH]c(=O)n(Cc2ccco2)c(O)c1C=NCc1cccs1 | -9% | -23% | -1% | -12% | / | ? | / | / | / | / | / | /
O=C1NC(=O)C(=Cc2ccc(Sc3ccccc3)o2)C(=O)N1 | 0.67µM* | ? | 3% | 40µM* | -6% | ? | 11* | ? | ? | ? | 32µM* | 35µM*
COC(=O)C1=CO[C@H](C)[C@H]2CN3CC[C@@]4(C(=O)Nc5ccccc54)[C@@H]3C[C@H]12 | -6% | -18% | 18% | -1% | / | / | / | / | / | / | / | /
NC(N)=N/N=C/c1ccc(N2CCOCC2)cc1 | 2% | -12% | 26% | -2% | / | 8% | / | / | / | / | / | /
CCN(CC)c1ccc(NC(=O)c2cccc(C)c2)cc1S(=O)(=O)Nc1ccccc1OC | 3µM* | ? | ? | 50µM* | 1% | -37% | ? | ? | 8% | -3% | ? | ?
O=C1NC(=O)C(=Cc2ccc3c(c2)OCO3)C(=O)N1 | / | / | / | / | 2% | -14% | / | / | / | / | / | /
O=C(O)CCC(=O)NCCC1=c2ccccc2=N/C1=C\c1c(O)n(Cc2ccc(F)cc2)c(=S)[nH]c1=O | 1.2µM* | 32µM* | 32µM* | 20µM* | -21% | 32µM* | 6* | ? | 8% | 22% | 4.5µM* | 14µM*
CCCCCCCCCCCCCC(=O)O[C@@H]1[C@@H](C)[C@@]2(O)[C@H](C=C(CO)C[C@]3(O)C(=O)C(C)=C[C@@H]23)[C@@H]2C(C)(C)C12OC(C)=O (some centres not stated) | / | / | / | -3% | / | / | / | / | / | / | / | /
CN1C(=O)NC(=O)/C(=C\C=C\c2ccccc2[N+](=O)[O-])C1=O | 1.2µM* | ? | ? | 11µM* | -1% | ? | 4.2* | ? | ? | -7% | 16µM* | 32µM*
